# IL-1B inflam inh – blocks inflammasome-driven IL-1 beta release; THP-1 LPS/ATP IL-1B secretion, AlphaLISA, 16 h; stronger effect = lower value; activity change, % at 57.5 µM; 360,000 tested, 4.7% active; AID 743279; in the data active means activity change below about -50%; inconclusive means mostly about -30% to -49%
#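 THP-1 cells pretreated 1 hr with compounds (up to 57.5 uM final), then stimulated with LPS (250 ng/mL final) plus ATP (1.25 mM final); secreted IL-1B measured by AlphaLISA after 16 hr, decreased signal indicating inhibition.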
# TDP1 block – TDP1 (human) enzyme inhibition. Potency, µM (top dose mostly 130 µM), usual class: inhibitors. Q9NUW8. AID 485290. 350,000 tested, 0.28% active. recombinant TDP1, AlphaScreen DNA substrate cleavage; further: nearly all actives have a fitted effect of over 40% in size
# Target sequence (Q9NUW8 whole entry, looked up): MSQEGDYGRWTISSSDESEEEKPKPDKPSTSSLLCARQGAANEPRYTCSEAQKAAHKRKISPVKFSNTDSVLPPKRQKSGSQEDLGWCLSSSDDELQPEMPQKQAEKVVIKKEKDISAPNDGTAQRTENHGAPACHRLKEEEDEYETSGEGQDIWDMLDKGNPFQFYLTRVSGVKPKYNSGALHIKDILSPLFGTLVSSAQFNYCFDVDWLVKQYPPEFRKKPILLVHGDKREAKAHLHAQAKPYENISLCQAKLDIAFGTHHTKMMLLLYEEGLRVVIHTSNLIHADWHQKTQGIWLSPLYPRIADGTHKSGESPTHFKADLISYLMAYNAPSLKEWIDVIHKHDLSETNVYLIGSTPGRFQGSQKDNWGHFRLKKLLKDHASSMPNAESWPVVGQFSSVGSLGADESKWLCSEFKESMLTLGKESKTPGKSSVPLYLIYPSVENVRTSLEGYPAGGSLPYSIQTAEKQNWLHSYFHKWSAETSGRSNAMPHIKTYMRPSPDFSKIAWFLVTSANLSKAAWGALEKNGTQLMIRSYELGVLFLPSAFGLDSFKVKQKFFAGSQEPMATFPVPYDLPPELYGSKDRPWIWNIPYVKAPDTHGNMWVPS
#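 Recombinant human Tdp1 (E. coli-expressed, 1 nM final) preincubated with compounds 15 min at room temperature, then 5'-biotin/3'-phosphotyrosine-FITC DNA substrate (15 nM final) added for 5 min. AlphaScreen beads (10 ug/ml final) added 10 min; cleavage lowers signal.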
# TGFb inhibitor – blocks TGF-b signaling; HepG2 CAGA-GFP TGF-b/SMAD3 reporter, GFP fluorescence, 18 h; TGF-beta stimulated, 500 pg/mL final; Potency, µM (titrated, usually from 46.1 µM), actives largely listed as inhibitors; 410,000 tested, 1.2% active; further: nearly all actives have a fitted effect of over 65% in size
#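 TGF-beta reporter screen: HEPG2 CAGA-GFP, 1% FBS, 500 pg/mL TGF-beta final, 18 h; per-cell GFP summed per well; curves fitted and categorized by class.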
# DT40 TDP1 no CPT – qHTS for Inhibitors of human tyrosyl-DNA phosphodiesterase 1 (TDP1): qHTS in cells in absence of CPT | Potency, µM (top dose mostly 46.2 µM), most hits filed as inhibitors | DT40 Tdp1-/- hTDP1 cells, no CPT, ATP luminescence, 48 h | 420,000 tested, 15% active; further: nearly all actives have a fitted effect of over 55% in size
#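 Stably hTDP1-transfected Tdp1-null chicken DT40 cells were treated with library compounds minus camptothecin and grown for at least 48 hr at 37 °C, after which cellular ATP was quantified by luminescence.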
# TDP1 cell CPT – growth inhibition of DT40 Tdp1-/-;hTDP1 cells with camptothecin (screen for TDP1 inhibitors). AID 686979. chicken DT40 Tdp1-/-;hTDP1 cells + 20 nM CPT, ATP luminescence, 48 h. Potency, µM (top dose mostly 46.2 µM), hits mostly inhibitors. 420,000 tested, 12% active; further: nearly all actives have a fitted effect of over 55% in size
#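 Chicken DT40 Tdp1-/- cells stably complemented with human TDP1 were seeded at 400 cells/well in medium containing 20 nM camptothecin, exposed to pin-transferred compounds, and grown at 37 °C for at least 48 hr. Viability was read as ATP luminescence.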
# HepG2 tox – kills HepG2 cells in TGF-b inhibitor counter-screen; HepG2 CAGA-GFP viability, ATP luminescence, 18 h; Potency, µM (titrated, usually from 46.1 µM), actives largely listed as cytotoxic; 410,000 tested, 0.76% active; AID 588856
#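 HepG2 CAGA-GFP cells (1000/well, DMEM with 1% FBS) received compound, then TGF-beta at 500 pg/mL final, and were incubated 18 hours at 37 degrees C. Viability was read by CellTiter-Glo luminescence. Media-only wells were set as complete cell-killing and DMSO as no toxicity.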
# A number is an active result; i = inactive; ? = inconclusive; nt = no result shown; [ ] = another dose, or the depositor's remark. Shown are actives, neighbours in structure and some others; about 19% of the full set was active somewhere. Unless noted, the call rests on the fitted dose curve; in most records, active means well fitted curve in the direction sought with a large enough effect; inconclusive means small, poorly fitted or top-dose-only effect, or another doubt; inactive means no such curve, though single readings can be large; an effect the other way counts as inactive or inconclusive.
SMILES,IL-1B inflam inh,TDP1 block,TGFb inhibitor,DT40 TDP1 no CPT,TDP1 cell CPT,HepG2 tox
CCOc1cc(C2NC(=O)c3c(sc4c3CCN(C)C4)N2)ccc1OC(=O)c1ccccc1Cl (centres undefined),nt,nt,i,i,i,i
O=C(Nc1nc(OCC(F)(F)F)cnc1/C=C\c1ccccc1)c1ccsc1,i,nt,i,?,23.1µM,i
CN(C)CCNC(=O)c1ccc(-n2c(-c3ccccc3)cc3c2CCCC3)cc1,nt,i,?,16µM,?,18µM
Cc1ccccc1C1c2[nH]c3ccccc3c2C[C@H]2C(=O)N(c3ccccc3C(=O)NCCCN3CCOCC3)C(=O)N12 (some centres undefined),i,nt,i,16µM,23µM,i
Cc1ccc(NC(=S)NCCc2c[nH]c3ccccc23)cc1,i,i,?,23µM,?,i
Cc1nc2c(C(=O)NCc3ccco3)cnn2c(C)c1Cc1ccc(F)cc1Cl,i,i,i,?,11µM,i
COc1ccccc1C(CNC(=O)COc1cc(C)ccc1Cl)N1CCCC1 (centres undefined),-64,i,i,?,?,i
COCCNc1ncnc2ccc(-c3ccccc3C(F)(F)F)cc12,nt,nt,nt,20.6µM,13µM,nt
O=C1CCN(Cc2ccccc2)CCN1[C@H](CSc1ccccc1)Cc1ccccc1,i,nt,i,20µM,23µM,i
CCOc1ccc(-n2c(SCC(=O)N3CCc4ccccc43)nc3c([nH]c4ccccc43)c2=O)cc1,nt,i,i,i,i,i
COC(=O)/C(=C/c1ccco1)NC(=O)c1ccco1,i,i,i,i,i,i
Cc1ccc(C(=O)c2sc3c(c2N)c(=O)[nH]c(=O)n3CCc2ccccc2)cc1,i,i,i,16.4µM,16.4µM,i
O=C(CCCN1C(=O)/C(=C/c2ccccc2)SC1=S)N1CCOCC1,-95.7,nt,i,?,?,i
O=C(Nc1ccc(OC(F)(F)F)cc1)N1CCN(c2ccnc3cc(Cl)ccc23)CC1,?,i,?,5.2µM,4.6µM,i
Cc1ccc(-c2[nH]c3ccccc3c2SCCN)cc1,-65,i,?,15µM,?,i
CCOC(=O)c1c(C)[nH]c(C)c1S(=O)(=O)N1CCCC(C(=O)N2CCN(c3ccccc3F)CC2)C1 (centres undefined),nt,i,i,?,?,i
COc1ccc(N(C(=O)c2snc(C(N)=O)c2N)C(C(=O)NC2CCCC2)c2ccc(OC)c(OC)c2)cc1 (centres undefined),i,nt,i,i,i,i
Cc1ccc(CNC(=O)c2ccc(Cn3c(SCc4ccccc4F)nc4cccnc43)cc2)cc1,nt,i,i,?,?,i
Brc1ccc(-c2nnc(-c3cccc(Br)c3)o2)cc1,i,i,i,i,i,i
CCc1ccc(N2CCN(S(=O)(=O)CC34CCC(CC3=O)C4(C)C)CC2)cc1 (centres undefined),-66.7,nt,i,20.6µM,i,i
O=C1CN(c2nc(-c3ccccc3)c3cc(Cl)ccc3n2)c2ccccc2N1,i,i,i,20.6µM,16.4µM,i
CCCCC(=O)Nc1ccc(C(=O)Nc2nc(CC(=O)OCC)cs2)cc1,i,i,i,?,22µM,i
Cc1ccc(NC(=O)CSc2nn(-c3ccccc3)c(=S)s2)cc1S(=O)(=O)N(C)C,i,i,?,5.2µM,5.2µM,i
CC1=C(C(=O)N2CCCCC2)C(c2cccc(Cl)c2)n2c(nc3ccccc32)N1 (centres undefined),nt,i,i,?,16µM,i
CN(C)S(=O)(=O)c1ccc(C(=O)Nc2nnc(-c3cccs3)o2)cc1,i,i,i,23µM,13µM,i
SMILES,IL-1B inflam inh,TDP1 block,TGFb inhibitor,DT40 TDP1 no CPT,TDP1 cell CPT,HepG2 tox
C=CCOC(=O)C(C#N)c1nc2ccccc2nc1N1CCN(c2ccccc2OCC)CC1 (centres undefined),i,i,i,i,i,i
Cc1cc(=O)cc(C)n1-c1ccccc1Br,i,nt,i,i,i,i
COc1ccc(C(=O)NCC(=O)OC(C(=O)Nc2cc(C(F)(F)F)ccc2Cl)c2ccccc2)cc1OC (centres undefined),nt,i,nt,nt,nt,nt
CC(=O)c1ccc([N+](=O)[O-])c(CS(=O)(=O)c2ccc(Cl)cc2)c1,i,nt,i,i,i,i
Cc1ccc(OCc2ccc([N+](=O)[O-])cc2)c([N+](=O)[O-])n1,i,i,i,i,i,i
O=C(NCCc1ccco1)C(=O)NCC1CCCN1S(=O)(=O)c1ccccc1 (centres undefined),i,i,i,4.1µM,12µM,i
O=C(Nc1ccc(C(=O)OCc2cc(=O)n3nc(C4CC4)sc3n2)cc1)c1ccccc1,nt,i,i,i,i,i
CCOc1ccc(S(=O)(=O)Nc2ccc(C(=O)NCCCN3CCOCC3)cc2)cc1,i,i,i,i,i,i
CCN(CC(=O)Nc1ccc(OC)cc1)C(=O)c1ccc2c(c1)NC(=O)C(C)S2 (centres undefined),i,nt,?,i,i,i
CCCCOC(=O)c1ccc(NC(=O)c2cc(-c3cccs3)on2)cc1,nt,i,i,?,i,i
Cc1cc(C)nc(Sc2ccc([N+](=O)[O-])cc2[N+](=O)[O-])n1,-60,i,?,1µM,1.3µM,i
O=C(NCCc1csc2nc(-c3ccc(F)cc3)nn12)c1cccc(C(F)(F)F)c1,nt,i,i,?,?,i
O=C(/C=C/c1ccc[nH]1)c1ccc(F)cc1,i,i,i,i,i,i
Nc1ncnc2c1ncn2[C@@H]1O[C@H](C(=O)NC2CC2)[C@@H](O)[C@H]1O,nt,i,nt,i,i,nt
CO[C@H]1C=CO[C@@]2(C)Oc3c(C)c(O)c4c(O)c(cc(O)c4c3C2=O)NC(=O)/C(C)=C\C=C/[C@H](C)[C@H](O)[C@@H](C)[C@@H](O)[C@@H](C)[C@H](OC(C)=O)[C@@H]1C,nt,nt,nt,i,i,nt
CCOC(=O)C1=C(N)n2c(s/c(=C\c3cccnc3)c2=O)=C(C(=O)OCC)C1c1cccnc1 (centres undefined),nt,i,nt,nt,nt,nt
O=C(NCCCN1CCN(c2cccc(Cl)c2)CC1)c1cnn(-c2ccc(F)cc2)c1-n1cccc1,nt,i,?,nt,nt,10µM
O=[N+]([O-])c1cccc(-c2nnc3ccc4ccccc4n23)c1,i,nt,i,13µM,16µM,i
COc1ccccc1NC(=O)C(Cc1ccccc1)NS(=O)(=O)c1cccc2nsnc12 (centres undefined),nt,i,?,?,?,i
COc1cccc(S(=O)(=O)N(C)C[C@@H]2Oc3cc(Br)ccc3S(=O)(=O)N([C@@H](C)CO)C[C@@H]2C)c1,i,nt,i,25.9µM,?,i
COc1ccc(NC(=O)c2cc(-c3ccccc3O)n[nH]2)cc1Cl,i,nt,i,?,i,i
CCNC(=O)c1ccc(-n2c(-c3ccccc3)cc3c2CCCCC3)cc1,nt,i,i,?,?,i
CCCCNC(=O)C[C@@H]1C[C@@]2(C(=O)OC)CC(C)(C)CC=C2N(Cc2cccc3ccccc23)C1=O,i,nt,nt,?,?,nt
Cc1ccc(OCc2n[nH]c(=S)n2C2CCCCC2)cc1,i,i,i,18µM,29µM,i
